AmpC inh det = Promiscuous and Specific Inhibitors of AmpC Beta-Lactamase (assay with detergent) | purified AmpC, nitrocefin hydrolysis with detergent | P00811 | Potency, µM (top dose mostly 28.7 µM) | AID 584, 2007 | 0.09% of 71,000 active; active = well fitted curve in the direction sought with a large enough effect; inconclusive = small, poorly fitted or top-dose-only effect
Target sequence (P00811 whole entry, looked up): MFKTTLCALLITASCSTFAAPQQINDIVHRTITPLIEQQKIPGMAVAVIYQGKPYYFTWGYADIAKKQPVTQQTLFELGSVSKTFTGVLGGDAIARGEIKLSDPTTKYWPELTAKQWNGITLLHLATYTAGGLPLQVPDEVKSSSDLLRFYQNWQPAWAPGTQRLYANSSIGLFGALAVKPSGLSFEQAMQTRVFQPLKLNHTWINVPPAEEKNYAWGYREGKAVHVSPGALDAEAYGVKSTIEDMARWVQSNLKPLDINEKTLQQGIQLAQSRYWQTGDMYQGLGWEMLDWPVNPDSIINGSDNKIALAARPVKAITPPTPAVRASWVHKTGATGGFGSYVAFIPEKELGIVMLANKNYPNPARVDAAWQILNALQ
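E. coli AmpC (5.3 nM) in 20 mM phosphate pH 7.0 with 0.01% Triton X-100, preincubated 15 min RT with compound; nitrocefin (2 uL of 800 uM stock) hydrolysis followed by 480 nm absorbance every 20 s over 4 min.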
LT uptake inh = qHTS Assay for Anthrax Lethal Toxin Internalization; Cells, anthrax lethal toxin internalization, FRET ratio (460/530); Potency, µM (doses to about 40 µM), hits mostly inhibitors; 0.67% of 70,000 active; note: nearly all actives have a fitted effect of over 50% in size
AmpC inh no det = Promiscuous and Specific Inhibitors of AmpC Beta-Lactamase (assay without detergent); P00811; AmpC nitrocefin hydrolysis, absorbance 480 nm, no detergent; Potency, µM (highest dose often 28.7 µM); 1.8% of 71,000 active; AID 585, 2007
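AmpC, 20 mM phosphate pH 7.0; 15 min cpd preinc, RT; start with nitrocefin (800 uM stock); A480 kinetic read, 20 s intervals, 4 min. No-enzyme wells = negative control.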
Prx2 Sm inh = Schistosoma Mansoni Peroxiredoxins (Prx2) | S. mansoni Prx2 activity coupled to TGR/GSH (TGR is thioredoxin glutathione reductase), NADPH fluorescence loss, qHTS | Potency, µM | 0.07% of 65,000 active | Schistosoma mansoni peroxiredoxin 2 (Prx2) | AID 448, 2006
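Enzyme mix: 100 uM NADPH, 25 nM TGR, 700 uM GSH, 50 nM Prx2 in 100 mM phosphate pH 7.4, 10 mM EDTA, 0.01% Tween-20. 15 min RT with compound; NADPH/GSH added, H2O2 starts reaction; NADPH fluorescence read 8 min.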
Of the large screens only hits and unclear results are named; the others gave an inactive call; ! = a repeat was not active; [ ] = another dose, or the depositor's remark. Shown are actives, neighbours in structure and some others; about 2.6% of the full set was active somewhere. Unless noted, calls come from the whole dose curve.

Oc1ccc2c3c1O[C@@H]1[C@@H](O)CC[C@]4(O)[C@H](C2)N(CC2CCC2)CC[C@@]314	none
COCCNc1nc(C)nc2c1nc(-c1ccccc1)n2C1CCN(Cc2ccccc2)C1 (configuration not stated)	none (no result: Prx2 Sm inh)
COc1ccc(C2=NOC(C(=O)Nc3ccc(C)cc3)C2)cc1OC (configuration not stated)	none
CC(=O)Nc1ccc(S(=O)(=O)Nc2cccc(-c3nc4cc(C)ccc4o3)c2)cc1	LT uptake inh 13µM
CCN(CC)CCCN(C(=O)c1cccs1)c1nc(-c2ccc(OC)cc2)cs1	LT uptake inh 10µM
O=C1CCC[C@@H](C2=CCCCC2=O)C1	none (no result: AmpC inh det, AmpC inh no det, Prx2 Sm inh)
NC1=NC(S)C2N=CN=C2N1 (configuration not stated)	none (no result: Prx2 Sm inh)
O=C(Cn1cnnn1)OCC(=O)c1ccc(Cl)s1	AmpC inh no det 13µM
CO[C@@H]1/C=C\O[C@]2(C)Oc3c(C)c(O)c4c(O)c(c(CN5CCN(C)CC5)c(O)c4c3C2=O)NC(=O)/C(C)=C\C=C[C@@H](C)[C@@H](O)[C@H](C)[C@@H](O)[C@H](C)[C@H](OC(C)=O)[C@@H]1C	none
CO[C@H]1COC(=O)C/C=C\[C@@H](C)COC(=O)[C@@H](OCc2ccccc2)/C=C\[C@@H]1C	none (no result: AmpC inh det, AmpC inh no det, Prx2 Sm inh)
N#Cc1sc2nc3c(c(-c4ccco4)c2c1N)CCCC3	AmpC inh no det 13µM[single pt active]
Cc1ccc(-c2nc(CS(=O)CC(=O)NCCN3CCOCC3)c(C)o2)cc1 (configuration not stated)	AmpC inh no det 4µM[single pt active]
COCCCNC(=O)CCCn1c(=O)[nH]c2ccccc2c1=O	none
CCOC(=O)c1c(C)n(CCOC)c2ccc(O)cc12	none
Cc1ccc(-c2nc(NC(=O)CSc3nnc4scc(-c5ccccc5)n34)ns2)cc1	LT uptake inh inconclusive, AmpC inh no det 3.98µM[single pt active]
O=[N+]([O-])c1cccc(/C=N\Nc2ccc3ccccc3n2)c1O	none
O=c1c(CCc2ccccc2)nc2cnc(N3CCNCC3)nc2n1CCc1ccccc1	LT uptake inh inconclusive
COC(=O)NC(/C(C(=O)OC)=C(\C)NCc1ccccc1)c1ccc(F)cc1 (configuration not stated)	none (no result: AmpC inh det, AmpC inh no det, Prx2 Sm inh)
O=C(Nc1ccc2c(c1)OCO2)C1CCN(S(=O)(=O)c2cccs2)CC1	AmpC inh no det inconclusive
Cc1cc(C)c2c(=O)n(CC(=O)N3CCC(N4CCCCC4)CC3)sc2n1	LT uptake inh 3.2µM
Cc1cc(/C=N/n2cnnc2)c(C)n1-c1ccc(OCc2ccc(F)cc2)cc1	LT uptake inh 13µM
COc1ccc(S(=O)(=O)Cc2ccc(C(=O)NCc3ccco3)o2)cc1	AmpC inh no det 4µM[single pt active]
O=C(Nc1nc(-c2ccc(Cl)s2)cs1)c1cccs1	LT uptake inh inconclusive, AmpC inh no det inconclusive
CN1/C(=C/C(=O)c2nc(S(C)(=O)=O)ncc2Cl)C(C)(C)c2ccccc21	LT uptake inh 13µM
CCOc1ccc2ccccc2c1C(=O)N[C@@H]1C(=O)N2[C@@H]1SC(C)(C)[C@@H]2C(=O)O	AmpC inh det 0.05µM, AmpC inh no det 0.032µM
COc1cc(C)c(S(=O)(=O)NCc2ccc3c(c2)OCO3)cc1C	LT uptake inh inconclusive, AmpC inh no det 3.2µM[single pt active]
Nc1nc2c(C(=O)NCc3cccs3)nnn2c2cccc(Cl)c12	none
Cc1ccc(N2C(=O)c3ccccc3C2Nc2cccnc2)nc1 (configuration not stated)	AmpC inh no det 4µM[single pt active]
COc1ccc(NC(=O)Nc2cccc(C)n2)cc1	AmpC inh no det 4µM[single pt active]
CCOC(=O)c1ccccc1NC1c2ccccc2C(=O)N1c1ccc(C)cn1 (configuration not stated)	LT uptake inh inconclusive, AmpC inh no det 4µM[single pt active]
CC(C)CO/N=C1/C[C@@H](O)[C@@H](O)[C@@H]2[C@H]3C(=O)N(c4ccc(F)cc4F)C(=O)[C@@H]3CC[C@H]12	none (no result: AmpC inh det, AmpC inh no det, Prx2 Sm inh)
O=C(NCCc1ccccc1)C1CCCN(S(=O)(=O)c2cccs2)C1 (configuration not stated)	AmpC inh no det 4µM[single pt active]
c1ccc2c(c1)c1c3n2CCNC3CCC1 (configuration not stated)	LT uptake inh inconclusive
CCOC(=O)c1c(NC(=O)CSc2nnc(-c3ccccc3)n2CC)sc(C(C)=O)c1C	none (no result: Prx2 Sm inh)
CSc1ccc2c(c1)N(CC[C@H]1CCCCN1C)c1ccccc1S2	LT uptake inh 10µM
CCCNC(=O)OC[C@H]1O[C@@H](CCO/N=C2/C[C@@H](O)[C@@H](O)[C@@H]3[C@@H]4C(=O)N(CC)C(=O)[C@H]4CC[C@@H]23)C=C[C@@H]1Oc1ccc(OC)cc1	none (no result: AmpC inh det, AmpC inh no det, Prx2 Sm inh)
O=C(Cn1ncc2c(=O)oc3ccccc3c21)N1CCCN(Cc2ccccc2F)C1	AmpC inh no det 3.98µM[single pt active]
O=C(Nc1nc(-c2ccc(S(=O)(=O)N3CCCC3)cc2)cs1)c1ccco1	none (no result: LT uptake inh)

Source: PubChem (National Center for Advancing Translational Sciences (NCATS))
